Structures are written as SMILES. Structures can show the parent of a compound that is named as a salt.

The assay concerns Escherichia coli IAI1. The assay is described as follows: fold change of Putrescine concentration vs plate DMSO controls (fold change (ratio)); higher = more amine produced, active = hit call of the paper (significant change in both replicates, either direction). Conditions: incubation time: 27 h, anaerobic, 37 °C. The procedure, abridged:
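Extracts of whole anaerobic mGAM cultures were analysed for amines by LC–triple-quadrupole MS with dynamic MRM and external calibration curves, with drift corrected within batch. Four gut strains were grown at 37 °C for 27 h in 80 µL wells with compounds at 20 µM final, sweeteners at 50 µM final. Each value expresses fold change over plate DMSO controls. The average of 2 biological replicates is shown.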
`CC(C)COCC(CN(Cc1ccccc1)c1ccccc1)N1CCCC1` (centres undefined) [Bepridil hydrochloride] (20 µM): the “fold change of Putrescine concentration” value was 1.03 (inactive).

Turning to `C[C@@H]1C[C@H]2[C@@H]3CCC4=CC(=O)C=C[C@]4(C)[C@@]3(Cl)[C@@H](O)C[C@]2(C)[C@@]1(OC(=O)c1ccco1)C(=O)CCl` [Mometasone furoate] (20 µM), the “fold change of Putrescine concentration” value is 1.02 (inactive).

In the case of `c1ccc(-c2ccc(C(c3ccccc3)n3ccnc3)cc2)cc1` (centres undefined) [Bifonazole] (20 µM), the “fold change of Putrescine concentration” value is 1.04 (inactive).

For the compound `Cc1ncc([N+](=O)[O-])n1CC(C)O` (centres undefined) [Secnidazole] (20 µM), the “fold change of Putrescine concentration” value was 0.978 (inactive).

In the case of `CC(=O)[C@H]1CC[C@H]2[C@@H]3C[C@H](C)C4=CC(=O)CC[C@]4(C)[C@H]3[C@@H](O)C[C@]12C` [Medrysone] (20 µM), the “fold change of Putrescine concentration” value is 0.978 (inactive).

As to `Cc1ccc(C(=O)c2ccc(CC(=O)O)n2C)cc1` [Tolmetin sodium salt dihydrate] (20 µM), the “fold change of Putrescine concentration” value was 0.949 (inactive).

In the case of `COCCOC(=O)C1=C(C)NC(C)=C(C(=O)OC(C)C)C1c1cccc([N+](=O)[O-])c1` (centres undefined) [Nimodipine] (20 µM), the “fold change of Putrescine concentration” value was 0.889 (inactive).

Take `CCCCCCCCCCCCCCCCCCCCCC(=O)Nc1ccn([C@@H]2O[C@H](CO)[C@@H](O)[C@@H]2O)c(=O)n1` [Enocitabine] (20 µM): the “fold change of Putrescine concentration” value was 1.01 (inactive).

In the case of `CCN(CCCc1ccccc1)CCCc1ccccc1` [Alverine citrate salt] (20 µM), the “fold change of Putrescine concentration” value was 0.895 (inactive).

Regarding `CN(C)CCCC1(c2ccc(F)cc2)OCc2cc(C#N)ccc21` (centres undefined) [Citalopram hydrobromide] (20 µM), the “fold change of Putrescine concentration” value is 0.927 (inactive).

As for `O=C1Nc2ccc(Cl)cc2[C@@](C#CC2CC2)(C(F)(F)F)O1` [Efavirenz] (20 µM), the “fold change of Putrescine concentration” value was 1.04 (inactive).

`O=C1NS(=O)(=O)c2ccccc21` [Saccharin] (50 µM): the “fold change of Putrescine concentration” value is 1.05 (inactive).

Consider `O=C(O)CCCC[C@@H]1SC[C@@H]2NC(=O)N[C@@H]21` [Biotin] (20 µM), for which the “fold change of Putrescine concentration” value was 0.982 (inactive).

On to `CC(C)(C(=O)O)c1ccc(C(O)CCCN2CCC(C(O)(c3ccccc3)c3ccccc3)CC2)cc1` (centres undefined) [Fexofenadine hydrochloride] (20 µM), for which the “fold change of Putrescine concentration” value was 0.971 (inactive).

For the compound `CC(C)[C@H]1CC[C@H](C(=O)N[C@H](Cc2ccccc2)C(=O)O)CC1` [Nateglinide] (20 µM), the “fold change of Putrescine concentration” value was 1.2 (inactive).

Regarding `COc1ccc(CNc2nc(N3CCC[C@H]3CO)ncc2C(=O)NCc2ncccn2)cc1Cl` [Avanafil] (20 µM), the “fold change of Putrescine concentration” value was 1.04 (inactive).

For the compound `C#CCN(C)CCCOc1ccc(Cl)cc1Cl` [Clorgyline hydrochloride] (20 µM), the “fold change of Putrescine concentration” value is 0.968 (inactive).

Turning to `Cc1cc(-c2ccccc2)nnc1NCCN1CCOCC1` [Minaprine dihydrochloride] (20 µM), the “fold change of Putrescine concentration” value is 0.963 (inactive).

As to `c1ccc(CNc2ncnc3nc[nH]c23)cc1` [Aminopurine, 6-benzyl] (20 µM), the “fold change of Putrescine concentration” value is 1.03 (inactive).

For the compound `COc1cccc(N(C)C(=S)Oc2ccc3c(c2)CCCC3)n1` [Liranaftate] (20 µM), the “fold change of Putrescine concentration” value is 0.998 (inactive).

Regarding `C=CCOc1ccccc1OCC(O)CNC(C)C` (centres undefined) [Oxprenolol hydrochloride] (20 µM), the “fold change of Putrescine concentration” value was 1.01 (inactive).

In the case of `C[C@@H](O[C@H]1OCCN(Cc2n[nH]c(=O)[nH]2)[C@H]1c1ccc(F)cc1)c1cc(C(F)(F)F)cc(C(F)(F)F)c1` [Aprepitant] (20 µM), the “fold change of Putrescine concentration” value is 1.03 (inactive).

Turning to `CCOc1ccc(Cc2nccc3cc(OCC)c(OCC)cc23)cc1OCC` [Ethaverine hydrochloride] (20 µM), the “fold change of Putrescine concentration” value is 1.05 (inactive).

Consider `O=C(CCCCC(=O)Nc1c(I)cc(I)c(C(=O)O)c1I)Nc1c(I)cc(I)c(C(=O)O)c1I` [Iodipamide] (20 µM), for which the “fold change of Putrescine concentration” value is 1.13 (inactive).

Take `NC(=O)c1cnccn1` [Pyrazinamide] (20 µM): the “fold change of Putrescine concentration” value is 1.01 (inactive).

Regarding `CCN(CC)CCOC(=O)c1ccc(N)cc1` [Procaine hydrochloride] (20 µM), the “fold change of Putrescine concentration” value is 1.16 (inactive).

For `CCCCC(CC)CNC(=N)NC(=N)NCCCCCCNC(=N)NC(=N)NCC(CC)CCCC` (centres undefined) [Alexidine dihydrochloride] (20 µM), the “fold change of Putrescine concentration” value was 1.08 (inactive).

As for `Cc1onc(-c2ccccc2)c1C(=O)N[C@@H]1C(=O)N2[C@@H]1SC(C)(C)[C@@H]2C(=O)O` [Oxacillin sodium] (20 µM), the “fold change of Putrescine concentration” value is 0.949 (inactive).

For `CC(=O)N[C@@H](CC(C)C)C(=O)O` [N-Acetyl-L-leucine] (20 µM), the “fold change of Putrescine concentration” value is 0.892 (inactive).

Regarding `CC(C)CN(C[C@@H](O)[C@H](Cc1ccccc1)NC(=O)O[C@H]1CO[C@H]2OCC[C@H]21)S(=O)(=O)c1ccc(N)cc1` [Darunavir] (20 µM), the “fold change of Putrescine concentration” value is 1.04 (inactive).

`CN1CCc2cccc3c2[C@H]1Cc1ccc(O)c(O)c1-3` [R(-) Apomorphine hydrochloride hemihydrate] (20 µM): the “fold change of Putrescine concentration” value is 0.98 (inactive).

Turning to `CC(=O)OCC(=O)[C@@]1(O)[C@H](C)C[C@H]2[C@@H]3CCC4=CC(=O)C=C[C@]4(C)[C@@]3(F)[C@@H](O)C[C@@]21C` [Dexamethasone acetate] (20 µM), the “fold change of Putrescine concentration” value is 0.987 (inactive).

As for `CN(C)CCC(c1ccc(Br)cc1)c1ccccn1` (centres undefined) [Brompheniramine maleate] (20 µM), the “fold change of Putrescine concentration” value was 0.981 (inactive).

As for `C#C[C@]1(O)CC[C@H]2[C@@H]3CCC4=C(CCC(=O)C4)[C@H]3CC[C@@]21C` [Norethynodrel] (20 µM), the “fold change of Putrescine concentration” value was 1.04 (inactive).

Regarding `CN1CCN(CCCN2c3ccccc3Sc3ccc(S(=O)(=O)N(C)C)cc32)CC1` [Thioproperazine dimesylate] (20 µM), the “fold change of Putrescine concentration” value is 0.969 (inactive).

Regarding `CCN1/C(=C/C=C/C=C/c2sc3ccccc3[n+]2CC)Sc2ccccc21` [Dithiazanine iodide] (20 µM), the “fold change of Putrescine concentration” value is 1.05 (inactive).

In the case of `O=C(O)/C=C/c1ccc(Cn2ccnc2)cc1` [Ozagrel hydrochloride] (20 µM), the “fold change of Putrescine concentration” value is 1.01 (inactive).

For the compound `C=CCOc1ccc(CC(=O)O)cc1Cl` [Alclofenac] (20 µM), the “fold change of Putrescine concentration” value is 1.02 (inactive).

`CCCCc1nc(Cl)c(CO)n1Cc1ccc(-c2ccccc2-c2nnn[nH]2)cc1` [Losartan] (20 µM): the “fold change of Putrescine concentration” value is 1.01 (inactive).

Values taken from the supplement of paper PMC12494721.
